Screening data as filed in PubChem.
Sampled rows, rich in hits. Any-hit rate of the full collection: about 6.2%.
KB-V1 cytotox: KB-V1 MDR subline cytotoxicity. KB-V1 MDR cells viability, CellTiter-Glo, 72 h. Potency, µM (top dose mostly 46.1 µM), hits mostly cytotoxic. hit rate 3.4% among 400,000. AID 1347076; note: % is set by controls: 0 for no effect and ±100 for the full control effect; nearly all actives have a fitted effect of over 60% in size
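Drug-selected KB-V1 cells, grown in DMEM lacking phenol red with 10% FBS, receive compound titrations; after three days at 37 degrees C, surviving cell ATP is quantified by CellTiter-Glo luminescence and responses normalized and curve-fitted.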
S2 tox: cell viability loss in ATXN counter-screen; Potency, µM (titrated, usually from 56.7 µM), most hits filed as cytotoxic; S2 cells (HEK-293 line with an ATXN2-luciferase reporter) viability, CellTiter-Fluor protease fluorescence, 24 h; hit rate 0.49% among 400,000; note: nearly all actives have a fitted effect of over 40% in size
HT1080NT lethal: kills 2HG-producing HT-1080-NT fibrosarcoma cells. HT-1080-NT fibrosarcoma viability, CellTiter-Glo ATP luminescence, 48 h. Potency, µM (doses to about 46.1 µM), inactives show at the highest dose activity, negative = less viability, actives largely listed as cytotoxic. hit rate 1.6% among 360,000;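 note: NT is the 2HG producing partner of a matched IDH1 knockdown line; 0% = DMSO-treated cells and -100% = media-only wells without cells; nearly all actives have a fitted effect of over 55% in size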
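Read-out is CellTiter-Glo luminescence after 10 minutes at room temperature, following 48 hours' compound treatment of HT-1080-NT cells (750 cells/well, RPMI, 5% FBS, 37 degrees C).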
ATXN2 expr inh: inhibitors of ATXN2 expression; Potency, µM (titrated, usually from 57 µM), for inactives: at the top dose activity change, negative = inhibition, hits mostly inhibitors; hit rate 0.72% among 360,000; HEK-293 ATXN2-luciferase reporter, luminescence, 24 h; note: % is set by controls: 0 for no effect and ±100 for the full control effect; nearly all actives have a fitted effect of over 55% in size
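qHTS (up to 57 uM final) was run with 24 h compound exposure of reporter cells at 37 °C. Each well was multiplexed: SteadyGlo luminescence measured ATXN2-luciferase expression after a fluorogenic Gly-Phe-AFC viability readout (25 uM final).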
HT1080 IDH1KD tx: kills HT-1080 cells with IDH1 knockdown; Potency, µM (top dose mostly 46.1 µM), inactives show top-dose activity, negative = toxicity, hits mostly cytotoxic; AID 686971; hit rate 2% among 360,000; HT-1080 IDH1 knockdown viability, ATP luminescence, 48 h;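 note: 0% = DMSO wells and -100% = cell-free medium wells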
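Using the IDH1-knockdown HT-1080 line run in the same batch and compound series as the NT line, viability after 48 h at 37 °C was determined by CellTiter-Glo luminescence and expressed as % activity.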
KB-3-1 cytotox: kills parental KB-3-1 adenocarcinoma cells | Potency, µM (titrated, usually from 46.1 µM), usual class: cytotoxic | KB-3-1 viability, CellTiter-Glo ATP luminescence, 72 h | hit rate 1.4% among 400,000; note: % is set by controls: 0 for no effect and ±100 for the full control effect; nearly all actives have a fitted effect of over 60% in size
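KB-3-1 parental drug-naive adenocarcinoma cells in DMEM/10% FBS, incubated 72 h at 37 C with pin-transferred compounds across a concentration series. Viability by CellTiter-Glo luminescence; concentration-response curves fitted after normalization.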
Starred values were filed as active, the others as inactive; i = inactive; ? = inconclusive; / = no result shown; ! = not active in a repeat; [ ] = remark or other dose. Calls come from the whole dose curve; as a rule, active = well fitted curve in the direction sought with a large enough effect; inconclusive = small, poorly fitted or top-dose-only effect, or another doubt; inactive = no such curve, though single readings can be large; an effect the other way counts as inactive or inconclusive. Potency is the fitted concentration of half-maximal effect.

SMILES	KB-V1 cytotox	S2 tox	HT1080NT lethal	ATXN2 expr inh	HT1080 IDH1KD tx	KB-3-1 cytotox
Cc1ccc(-n2ncc3c(NCCCN4CCOCC4)ncnc32)cc1C	i	i	/	20%	/	i
CN(C)C(=O)COC(=O)c1ccccc1OCC(=O)Nc1ccc(Br)cc1	i	/	/	/	/	?
COc1ccc(-c2csc(N(CCCN(C)C)C(=O)c3ccccc3Cl)n2)cc1	?	i	21µM*	?	18µM*	16µM*
CC(=O)Oc1c(C)cc(Cl)cc1C(=O)Nc1ccc([N+](=O)[O-])cc1Cl	i	28µM*	?	?	1.2µM*	7.3µM*
Cc1ccc2ccc3cc(C(=O)N4CCN(c5ccccc5)CC4)nc3c2[nH]1	i	i	/	-27%	/	?
O=C(Nc1ccccn1)C1CCN(S(=O)(=O)c2ccc3c(c2)OCCCO3)CC1	i	i	-7%	3%	-4%	i
CC(C(=O)NC1CCCC1)N(C(=O)c1snc(C(N)=O)c1N)c1ccc2c(c1)OCCO2 (centres undefined)	16µM*	i	-1%	-11%	-4%	i
COc1ccc(CCn2c(-n3nc(C)cc3C)nc3c2c(=O)[nH]c(=O)n3C)cc1	1.6µM*	i	?	-8%	?	i
O=C(NCc1ccccc1Cl)c1ccccc1Oc1ccccc1	13µM*	i	8%	1%	9%	i
COC(=O)c1cnc(Oc2ccc(NC(=O)NC(=O)c3c(OC)cccc3OC)cc2)cc1C(F)(F)F	2.3µM*	i	?	38%	1.3µM*	?
COc1ccc(-n2c(=O)c3ccc(C(=O)NCc4ccc(C)cc4)cc3n(CC(=O)Nc3ccc(C)cc3)c2=O)cc1	i	i	/	-2%	/	i
Cc1ccc(NC(=O)c2cc(=O)c3ccccc3o2)cc1S(=O)(=O)N1CCOCC1	16µM*	i	-17%	/	-6%	i
Cc1cccc(NCc2nc3ccccc3n2CCOc2ccccc2C)c1	i	?	/	?	/	i
Cc1ccc(Nc2nc(NCc3ccco3)c3ccccc3n2)cc1	?	i	?	?	23µM*	?
CC1CCC(C(C)C)C(OC(=O)CSc2nccc(=O)[nH]2)C1 (centres undefined)	i	i	4%	4%	4%	i
O=c1[nH]/c(=C/c2ccc3c(c2)OCO3)c(=O)[nH]/c1=C/c1ccc2c(c1)OCO2	i	/	/	/	/	i
Cc1ccnc(NC(=O)CCCOc2cc(=O)n(C)c3ccccc23)c1	8.2µM*!	i	?	1.3µM*!	?	3.7µM*!
COc1ccccc1-c1ncn(Cc2cccc(-c3ccccc3)c2)c1CC(C)C	16µM*	11µM*	18µM*	11µM*	?	?
CC1(C)CC(=O)/C(=C(\O)c2ccccc2)C(=NCCc2ccccc2)C1	5.8µM*	i	4%	9%	-6%	i
Cc1cc(/C=C2\SC(=Nc3ccc(F)cc3)NC2=O)c(C)n1-c1ccc(S(N)(=O)=O)cc1	i	?	6.5µM*	?	5.2µM*	6.5µM*
CCCCn1c(SCC(=O)c2ccc(OC)cc2OC)nc2cc(S(N)(=O)=O)ccc21	18µM*	i	-6%	3%	-3%	i
COc1ccc(OC)c(NC(=O)c2ccc3c(c2)c(C)c(C)n3Cc2ccc(F)cc2)c1	i	/	/	/	/	i
O=C(NCc1ccccc1Cl)c1cc(=O)[nH]c2ccc(S(=O)(=O)N3CCCCC3)cc12	?	i	/	3%	/	i
NC(=O)c1nn2c(C(F)(F)F)cc(-c3ccc(Br)cc3)nc2c1Cl	i	/	/	/	/	i
COCCCNC(=S)NNC(=O)c1ccc(C(C)(C)C)cc1	?	i	-11%	/	-1%	i
SMILES	KB-V1 cytotox	S2 tox	HT1080NT lethal	ATXN2 expr inh	HT1080 IDH1KD tx	KB-3-1 cytotox
Cc1ccc(C)c2c(C)ccnc12	i	/	/	/	/	i
CN(C)c1ccc(N=Cc2ccncc2)cc1	i	/	/	/	/	i
COc1cc(-c2noc(CCCC(=O)Nc3cccnc3)n2)cc(OC)c1OC	?	i	-1%	1%	5%	i
Cn1c(=O)c2c(-c3ccc(Br)cc3)n(Cc3ccc(F)cc3)cc2n(C)c1=O	i	?	/	?	/	i
CC(=O)N(CCC1(C(C)C)CCOC(C)(C)C1)Cc1ccco1 (centres undefined)	12µM*	?	-3%	-4%	-2%	i
Cc1cc(=O)[nH]c(SCc2nnc(-c3ccccc3)o2)n1	i	i	11%	9%	27%	i
Cc1ccc(Cn2ccc(NC(=O)c3cc(-c4ccc(Cl)cc4)on3)n2)cc1	i	i	11%	-17%	7%	i
Cc1ccccc1CNC(=O)c1cnc2sc(N3CCC(C)CC3)nn2c1=O	i	i	/	-4%	/	i
COc1ccc(C2Nc3ccccc3C(=O)N2c2ccccc2)cc1CSc1ccccn1 (centres undefined)	4.1µM*	i	-12%	1%	-21%	i
Cn1c(N2CCOCC2)c(/C=N/OC(=O)c2ccc(F)cc2)c2ccccc21	?	?	2.8µM*	?	3.2µM*	4.1µM*
COc1ccc(N2CCN(S(=O)(=O)c3ccc(F)c(C(=O)Nc4ccccc4Cl)c3)CC2)cc1	i	?	/	-21%	/	i
CCCOc1ccc(Br)cc1CSC(=N)N	i	i	-28%	?	?	8.2µM*
CN1CCN(CCCC(=O)c2ccc(C3CCCC3)cc2)CC1	i	i	?	-24%	33µM*	?
O=C1c2cccc3cccc(c23)C(=O)N1Cc1cccnc1	i	i	2%	17%	4%	i
O=C(CSc1ccc(Cl)cc1)N1CCC(c2nc3ccccc3s2)CC1	10µM*	i	?	-11%	-7%[9.24 µM]	?
COC(=O)CSC1=C(C#N)C(c2cccc(F)c2)CC(=O)N1 (centres undefined)	?	i	15µM*	-20%	?	16µM*
COc1ccc(C(C(=O)NC2CCCC2)N(Cc2ccco2)C(=O)c2snc(C(N)=O)c2N)cc1OC (centres undefined)	i	i	8%	0%	3%	i
CC(=O)Nc1ccc(C(=O)OCc2ccc(Br)cc2)cc1	18µM*	i	-6%	3%	0%	i
Cc1cccc(N2CCN(C(=O)CN3C(=O)COc4ccc(S(=O)(=O)N5CCCC5)cc43)CC2)c1C	i	i	/	5%	/	i
Cc1ccccc1NC(=O)c1oc(=O)c2ccccc2c1-c1ccccc1	i	i	-14%	-9%	-8%	i
